USP1-UAF1 inh – Inhibitors of USP1/UAF1: Primary Screen | Potency, µM (top dose mostly 57.1 µM), without a hit: top-dose activity change, negative = inhibition, actives largely listed as inhibitors | recombinant USP1/UAF1, Ub-Rhodamine cleavage fluorescence | 390,000 compounds, 0.23% hits | Ubiquitin carboxyl-terminal hydrolase 1 (Homo sapiens), O94782; also: potency is read from the fitted curve at half-maximal effect; nearly all actives have a fitted effect of over 60% in size
Target sequence (O94782 whole entry, looked up): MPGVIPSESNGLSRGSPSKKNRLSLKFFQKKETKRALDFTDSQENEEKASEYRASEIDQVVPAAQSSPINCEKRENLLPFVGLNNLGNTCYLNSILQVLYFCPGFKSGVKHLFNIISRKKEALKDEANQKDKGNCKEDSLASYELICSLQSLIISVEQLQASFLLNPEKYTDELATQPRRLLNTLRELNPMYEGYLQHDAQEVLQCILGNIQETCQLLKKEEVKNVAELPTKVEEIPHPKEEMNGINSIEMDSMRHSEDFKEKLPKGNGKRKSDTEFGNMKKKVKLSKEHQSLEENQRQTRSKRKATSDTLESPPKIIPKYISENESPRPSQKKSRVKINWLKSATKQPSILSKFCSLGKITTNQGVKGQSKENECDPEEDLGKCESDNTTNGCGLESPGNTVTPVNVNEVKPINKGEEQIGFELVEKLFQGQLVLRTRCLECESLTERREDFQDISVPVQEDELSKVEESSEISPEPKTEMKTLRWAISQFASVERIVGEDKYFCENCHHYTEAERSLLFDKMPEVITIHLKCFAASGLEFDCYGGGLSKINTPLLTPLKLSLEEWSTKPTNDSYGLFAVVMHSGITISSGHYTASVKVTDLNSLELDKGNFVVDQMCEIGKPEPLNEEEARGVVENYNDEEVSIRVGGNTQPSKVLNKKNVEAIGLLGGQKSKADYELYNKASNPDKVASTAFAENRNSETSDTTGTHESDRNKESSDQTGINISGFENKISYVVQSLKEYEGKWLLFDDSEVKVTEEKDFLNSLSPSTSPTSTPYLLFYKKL
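In this screen, compounds sit with the deubiquitinase complex (1nM) for 15 min at room temperature before Ub-Rho is added at 150nM final. Fluorescence rise is then followed for 6 reads every 60 seconds.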
Tau fibril FP – qHTS for Inhibitors of Tau Fibril Formation, Fluorescence Polarization; Microtubule-associated protein tau (Homo sapiens), P10636; K18 P301L tau heparin fibrillization, Alexa594 FP, 6 h; Potency, µM (titrated, usually from 57.7 µM), for inactives: at the top dose activity, negative = inhibition, most hits filed as inhibitors; 280,000 compounds, 0.39% hits; AID 1468, 2008; also: potency is read from the fitted curve at half-maximal effect; nearly all actives have a fitted effect of over 55% in size
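Human tau K18 […] P301L fragment, 15 uM unlabeled plus 0.24 uM Alexa 594-labeled tau (final), with compound and 20 uM heparin in 100 mM sodium acetate pH 7; 6 hr at 37 C, then Alexa 594 FP read.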
Tau ThT inhib – qHTS for Inhibitors of Tau Fibril Formation, Thioflavin T Binding; recombinant tau K18 P301L, heparin-induced fibrillization, ThT fluorescence; Potency, µM (doses to about 57.4 µM), for inactives: at the highest dose activity, negative = inhibition, actives largely listed as inhibitors; 270,000 compounds, 2.1% hits; also: potency is read from the fitted curve at half-maximal effect; nearly all actives have a fitted effect of over 55% in size
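Heparin-induced (20 uM) aggregation of recombinant human K18 P301L tau, 15 uM unlabeled with 0.24 uM labeled, pH 7 acetate buffer, 6 hr at 37 C with compound. Fibrils quantified by 30 uM ThT fluorescence after 1 hr ambient incubation.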
Coupling enz – qHTS Assay for Inhibitors of Fructose-1,6-bisphosphate Aldolase from Giardia Lamblia: Coupling assay counterscreen. coupling enzyme system counterscreen, AmpLite Red fluorescence. activity change, negative = inhibition, % at 58.2 µM, hits read low. 290,000 compounds, 0.67% hits. AID 2472, 2010; in the data active = activity change below about -30%
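Fluorescence at 525 nm excitation and 598 nm emission measured inhibition of the coupled detection system without aldolase. Compounds (at 57.5 uM final) were preincubated 10 min at room temperature with coupling enzyme reagent before a 20 min substrate/AmpLite Red step.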
Tau fluor cs – Counterscreen qHTS for Inhibitors of Tau Fibril Formation, Fluorescence Polarization; tau K18 P301L Alexa594 fluorescence, heparin fibrillization; Potency, µM (titrated, usually from 57.7 µM), for inactives: at the top dose activity change, negative = decrease; 280,000 compounds, 0.93% hits; AID 1463, 2008; also: potency is read from the fitted curve at half-maximal effect; nearly all actives have a fitted effect of over 55% in size
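Human tau K18 P301L (15 uM unlabeled, 0.24 uM Alexa 594-labeled) in 100 mM sodium acetate pH 7 with 20 uM heparin, 6 hr at 37 C. ThT 30 uM added, 1 hr ambient; Alexa 594 FP and total fluorescence read at 555/632 nm.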
Active calls of the source: *; ? = inconclusive; nt = not tested or not shown; ! = not active in a repeat; [ ] = another dose, or the depositor's remark. This is a sample that favours compounds with a hit; in the whole collection about 2.3% have one here. Unless noted, calls follow the shape of the dose curve; as a rule, active = well fitted curve in the direction sought with a large enough effect; inconclusive = small, poorly fitted or top-dose-only effect, or another doubt; inactive = no such curve, though single readings can be large; an effect the other way counts as inactive or inconclusive. % is scaled to controls: 0 for no effect and ±100 for the full control effect.

SMILES	USP1-UAF1 inh	Tau fibril FP	Tau ThT inhib	Coupling enz	Tau fluor cs
Cc1cccc(N2CCN(C(=O)CN3C(=O)COc4ccc(S(=O)(=O)N5CCOCC5)cc43)CC2)c1C	-33%	-1%	-17%	nt	-15%
Cc1ccc(N(CC(O)COCc2ccco2)S(=O)(=O)c2ccc(C)cc2)cc1 (stereo not drawn)	2%	?	32µM*	4	-23%
COc1ccc(NC(=O)CN2CCN(Cc3ccc4c(c3)OCO4)CC2)cc1OC	-8%	5%	-7%	-38*	-4%
Cc1ccc(CCNC(=O)C(C)n2nc(C)c3c(C)n(-c4ccc(C)cc4)nc3c2=O)cc1 (stereo not drawn)	?	1%	10%	nt	10%
CCOc1cccc(CNc2ccc(O)cc2)c1OCc1ccc(Cl)cc1Cl	32µM*	28µM*	28µM*	-50*	?
O=C1C=C(Nc2ccc(O)cc2)C(=O)c2ccccc21	-27%	?	13µM*	-16	16µM*[quencher]
Cc1ccc(C)c(NC(=O)CN2C(=O)CCc3ccccc32)c1	-19%	9%	?	nt	-17%
COc1ccccc1N1CCN(CC2CN3C(=O)N(C)c4ccccc4C3=N2)CC1 (stereo not drawn)	nt	8%	-4%	nt	0%
COc1ccc(NC(=O)Cn2c(=O)oc3cc(S(=O)(=O)N4CCC(C)CC4)ccc32)c(OC)c1	0%	-5%	-7%	nt	-27%
O=C1c2ccccc2-c2nnc(-c3ccc(O)cc3)cc21	-18%	15%	5µM*	-2	?
Cc1ccc(NC(=O)CC(C)S(=O)(=O)c2ccc3c(c2)NC(=O)CO3)c(C)c1 (stereo not drawn)	-6%	-1%	10%	nt	-1%
CCCS(=O)(=O)N1CC(=O)N(c2ccccc2C)C(C)(C(=O)NC2CCCC2)C1 (stereo not drawn)	-11%	2%	9%	nt	5%
Cc1cc(N/N=C/c2ccc(Cl)cc2Cl)nc(NCc2ccccc2)n1	-20%	-11%	?	-3	-29%
COC(=O)/C=C/C(C)=C/C=C/C(C)=C/C=C/C=C(C)/C=C/C=C(C)/C=C/C(=O)O	nt	?	13µM*	-6	-23%
COc1ccc(-c2cc(C3CCN(C(=O)OC(C)(C)C)CC3)[nH]n2)cc1	-11%	-6%	-14%	0	-16%
Cc1ccc(CNC(=O)c2c[nH]n3c(=O)c(Cc4ccc(Cl)cc4)c(C)nc23)cc1	-29%	?	?	nt	?
O=C(NN1C(=O)/C(=C/C=C/c2ccco2)SC1=S)c1ccncc1	?	?	nt	1	?
O=C(CCCc1c[nH]c2ccccc12)Nc1ccc2ccccc2c1	-2%	?	?	-3	8.9µM*[quencher]
CN(C(=O)c1ccc2ccccc2c1)c1ccccn1	-9%	nt	nt	-5	nt
CC1(OC(=O)CCc2ccccc2)C(=O)C=C2C=C(c3ccc(C#N)cc3)N(Cc3ccccc3)C=C2C1=O (stereo not drawn)	-23%	?	8.9µM*!	-10	-3%[11.6 µM]
CCOC(=O)C1=NN(c2ccccc2)C(=O)/C1=C\c1ccc(N(C)C)cc1	-8%	3%	?	5	-29%
C[c-]1[c-](C)[c-](C)[c-](C)[c-]1C.[Fe].c1cc2nccc(N3CCCC3)[c-]2c1 (stereo not drawn)	-18%	?	32µM*	-33*!	?
CCOC(=O)c1cc2c(ccn2C)n1Cc1ccc(Cl)cc1	5%	-4%	?	-22	-23%
Cc1cc(C)n(CCc2nc(-c3cccs3)cs2)n1	3%	4%	-6%	-4	-5%
CCCN1C=CC(=CC=C(C#N)C#N)C=C1	22µM*	-5%	?	0	-16%
SMILES	USP1-UAF1 inh	Tau fibril FP	Tau ThT inhib	Coupling enz	Tau fluor cs
CC1CC(c2ccccc2)=Nc2ccccc2N1 (stereo not drawn)	?	nt	nt	1	nt
Oc1ccccc1/C=N/Nc1ccccc1	-25%	18%	?	-1	25µM*[quencher]
CN1CCc2nc3sc(C(=O)Nc4ccccc4OC(F)(F)F)c(N)c3cc2C1	-22%	-7%	-8%	nt	-26%
CCC(=O)N1CCc2cc(Br)cc(S(=O)(=O)N3CCCC(C(=O)NCc4ccccc4)C3)c21 (stereo not drawn)	-24%	4%	-1%	nt	-10%
CCN1CCN(c2cc(C)c3cc(NC(=O)/C=C/c4ccc(C)cc4)ccc3n2)CC1	-25%	10%	4.5µM*	nt	14µM*[quencher]
COc1ccc(N(Cc2cccs2)C(=O)c2ccccc2C)cc1	-6%	6%	-6%	nt	-14%
Cc1sc(NC(=O)c2sc3nc4c(C)cccc4cc3c2N)c(C#N)c1C	-21%	-8%	16µM*	-7	?
O=c1cc(-c2cccc(O)c2O)oc2ccccc12	nt	3%	13µM*	-14	?
CC1=C([N+](=O)[O-])C(c2ccccc2)C2=C(N1)c1ccccc1C2=O (stereo not drawn)	-6%	-1%	16µM*	-5	16µM*[quencher]
N/C(=C\C(=O)c1cc(Cl)ccc1O)C(Cl)(Cl)Cl	?	?	18µM*	1	-25%
O=C(COC(=O)CC1CCCC1)Nc1cccc(F)c1	-2%	nt	nt	nt	nt
O=[N+]([O-])c1ccc(-c2cc(-c3ccc(Cl)cc3)n[nH]2)cc1	-24%	6%	1.1µM*	0	?
Cc1ccc(C(=O)/C=C/c2c[nH]c3ccccc23)cc1	-11%	-14%	?	-9	14µM*[quencher]
CCOC(=O)Nc1c(O)ccc2oc(C)c(-c3ccccc3)c12	-7%	4%	0%	-57*	-13%
Cc1cc(N=Nc2ccc(Cl)cc2)cc(CN2CCCC2)c1O	-28%	?	28µM*	-10	?
C/C(CCC1CC(C)OC1=O)=N/Nc1nc(-c2ccccc2)cs1 (stereo not drawn)	-17%	?	28µM*	1	?
Nc1c(N2CCOCC2)cc(Cl)c2nonc12	-27%	?	16µM*	-38*	-25%
O=C(Cn1c(=O)n(Cc2ccc(C(=O)NCc3ccccc3Cl)cc2)c(=O)c2ccccc21)Nc1ccc(F)c(Cl)c1	-14%	14µM*	-2%	nt	-17%
CCOC(=O)C1=C(CSc2nc3c(cc2C#N)CN(C)CC3)OC(N)=C(C#N)C1c1ccccc1 (stereo not drawn)	-17%	-15%	28µM*	-3	?
COc1cc(O)c(NC(C)=O)c2nonc12	?	?	7.9µM*	-54*	-15%
OCCNc1c2ccccc2nc2c(F)c(F)c(F)c(F)c12	-2%	-19%	?	0	?
O=S(=O)(c1cccc(-c2csc(-c3ccccc3)n2)c1)N1CCOCC1	-13%	-8%	?	-2	?
CNC(=O)c1c(NC(=O)C(C)C)sc2c1CCC2	-5%	7%	nt	-4	-20%

Screening results as filed in PubChem.
